The results in this text go back to PubChem BioAssay (NCATS).

Results filed as inconclusive are left out. Activity calls are given as the source filed them. The call rests on the fitted dose curve; in most records, active means well fitted inhibition curve with a large enough effect; inconclusive means small, poorly fitted or top-dose-only effect; inactive means no such curve, though single readings can be large or run the other way.

This test is described as follows: Primary qHTS for small molecule stabilizers of the endoplasmic reticulum resident proteome: Secreted ER Calcium Modulated Protein (SERCaMP) assay (AID 1508630). The following applies: SH-SY5Y GLuc-SERCaMP (Gaussia luciferase released on ER calcium loss) secretion, thapsigargin, luminescence; series mostly up to 38.4 µM. The procedure, abridged:
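GLuc-SERCaMP-expressing SH-SY5Y cells, pretreated 16 h with compound, are challenged with thapsigargin to empty ER calcium stores; after 4 h, coelenterazine is added directly to the medium and luminescence is imaged.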
In general terms: Quantitative high-throughput screening tests each substance at several concentrations.
On to `CCc1ccccc1OC[C@@H](O)CN[C@H]1CCCc2ccccc21`, for which the outcome was inactive. Then `O=S(=O)(c1ccccc1)N(CC(F)(F)F)c1ccc(C(O)(C(F)(F)F)C(F)(F)F)cc1`, with “inactive”. For `COc1ccc2[nH]c(=O)c3c(c2c1)OC(C)(C)C=C3`, the outcome was inactive.

For the compound `CN(C)CCCn1cc(C2=C(c3c[nH]c4ccccc34)C(=O)NC2=O)c2ccccc21`, the outcome was inactive.

On to `COc1cc(C[C@H]2C(=O)OC[C@@H]2Cc2ccc(OC)c(OC)c2)ccc1O`, for which the result was inactive. Then `NC(=O)C[C@@H](N)C(=O)O`, with “inactive”.
